Measured values from PubChem BioAssay AID1233 (SRMLSC, 2008).
Entries with a potency or affinity are not part of this list. Active and inactive are the calls of the source.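 How the source made its calls: active means a dose-response curve fit returns a half-maximal inhibitory concentration, extrapolated values included; inactive means the fit returns no such concentration.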

The compounds below were run against HMG-CoA reductase [Enterococcus faecalis] (UniProt Q9FD70) (assay: class II HMG-CoA reductase inhibition potency – biochemical, Enterococcus faecalis, confirmation (AID 1233)). Conditions: purified E. faecalis HMGR, NADPH absorbance 340 nm kinetics; series mostly up to 100 µM.

outcome, inactive:
CC(NCCC(c1ccccc1)c1ccccc1)c1ccccc1 (stereo not drawn), O=C(NC(NC(=S)Nc1ccccc1C(=O)O)C(Cl)(Cl)Cl)c1ccccc1 (stereo not drawn), COc1cc(Cn2c(=O)oc3ccc(C)cc32)ccc1OC(C)C, CCn1c(C)nc2cc(S(=O)(=O)C(F)(F)C(F)C(F)(F)F)ccc21 (stereo not drawn), COC(=O)C1C(c2ccc(N(C)C)cc2)C(C(=O)OC)S(=O)(=O)CS1(=O)=O (stereo not drawn), C=CCNC(=O)C(C#N)c1nc2ccccc2nc1N1CCCCCC1 (stereo not drawn), O=C(CCc1nc2ccccc2c(=O)[nH]1)N1CCN(C/C=C/c2ccccc2)CC1, COc1cccc(NC(=O)c2ccc3snnc3c2)c1, Cn1c(CSc2nc3ccccc3s2)nc2ccccc21, C=CCNC(=O)C(=O)NN=C1CCN(C)CC1, COc1ccccc1N(CC(O)CN(c1ccccc1)S(C)(=O)=O)S(=O)(=O)c1ccccc1 (stereo not drawn), Cc1c(Br)c([N+](=O)[O-])nn1C(C)C(=O)Nc1ccc2c(c1)OCO2 (stereo not drawn), Cc1cc(C)cc(-n2c3nc4ccccc4nc3c3c(=O)n(Cc4ccco4)cnc32)c1, Cc1csc(NC(=O)c2cnccn2)n1, CN(Cc1ccccc1)c1nc(N)nc(Cl)c1C=O, Cc1[nH][nH]c(=O)c1C(c1c(C)[nH][nH]c1=O)c1cn(Cc2ccc(Cl)c(Cl)c2)c2ccccc12, COc1ccc(CCNC(=O)c2ccccc2Cl)cc1OC, Cn1c(SCC(=O)N2CCCC2=O)nnc1-c1ccccc1F, CCN(CC)Cc1c(C(=O)N2CCc3ccccc3C2)nc2ccc(Cl)cn12, NNC(=O)C1CC1c1ccc(Cl)cc1 (stereo not drawn), CC1=CC(C)C(C(=O)O)C(C(=O)O)C1 (stereo not drawn), COc1cc(S(=O)(=O)N2CCC(c3nc4ccccc4s3)CC2)ccc1S(=O)(=O)NC1CCCC1, O=C(CNC(=O)c1ccc(S(=O)(=O)N2CCCC2)cc1)N/N=C/c1ccc(Cl)cc1, C=C(C)Cn1c(-c2ccncc2)n[nH]c1=S, CN(C)S(=O)(=O)c1ccc(NC(=O)N2CCOCC2)cc1, CCC1Oc2ccccc2N(CC(=O)NCc2ccco2)C1=O (stereo not drawn), CCOC(=O)C1CCN(C(=O)CN(c2ccc3c(c2)OCCO3)S(C)(=O)=O)CC1, c1ccc(-c2ccnc3nc(N4CCN(c5ccccc5)CC4)nn23)cc1, Cc1ccc(Cn2nnc3c(=O)n(CC(=O)NCc4ccco4)cnc32)cc1, O=C(N/N=C/c1ccc(OC(F)F)cc1OC(F)F)c1cccc(S(=O)(=O)N2CCOCC2)c1, COc1cc(OC)cc(C(=O)N[C@H](C(=O)OCn2nnc3ccccc3c2=O)C(C)C)c1, COc1ccc(-n2c(SCC(N)=O)nc3sc4c(c3c2=O)CCN(C)C4)cc1, O=C(O)c1cc(-c2ccc(N3CCOCC3)cc2)nn1-c1ccccc1Cl, CC1CN(C(=O)c2cccc(S(=O)(=O)Nc3ccc(Cl)cc3)c2)CC(C)O1 (stereo not drawn), Cc1cc(C)n(C2CC(=O)N(c3ccccc3)C2=O)n1 (stereo not drawn), COc1ccc(CSc2nnnn2C)cc1[N+](=O)[O-], CCC(=O)Nc1ccc2c(c1)nc(CN1CCCCC1)n2C, Nc1c(C(=O)c2ccccc2)sc2c1c(=O)[nH]c(=O)n2-c1ccccc1
